CHRM1 agonist: human M1 muscarinic receptor agonism. P11229. CHO-K1 hM1, Fluo-8 calcium fluorescence, agonist mode; 0% DMSO, 100% acetylcholine EC100. activation, % at 3 µM. 0.33% of 360,000 active;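 active = activation above the run's mean compound activation plus 3 SD, cut at about 16% in these data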;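 note: peak over basal fluorescence ratio within a 140 s kinetic read after compound addition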
Target sequence (P11229 whole entry, looked up): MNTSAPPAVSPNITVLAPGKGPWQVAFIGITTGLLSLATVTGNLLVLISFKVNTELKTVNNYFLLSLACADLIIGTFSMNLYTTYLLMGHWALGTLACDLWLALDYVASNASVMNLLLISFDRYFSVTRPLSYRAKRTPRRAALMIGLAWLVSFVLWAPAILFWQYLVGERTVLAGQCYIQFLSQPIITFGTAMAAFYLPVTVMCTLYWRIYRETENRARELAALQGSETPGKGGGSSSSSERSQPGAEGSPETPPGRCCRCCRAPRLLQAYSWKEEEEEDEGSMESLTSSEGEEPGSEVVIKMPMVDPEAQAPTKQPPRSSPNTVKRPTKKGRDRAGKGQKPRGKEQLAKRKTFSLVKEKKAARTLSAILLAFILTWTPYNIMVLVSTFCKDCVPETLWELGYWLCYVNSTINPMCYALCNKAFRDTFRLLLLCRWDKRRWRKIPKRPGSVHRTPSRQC
M1 PAM: potentiates human M1 receptor response to acetylcholine; P11229; CHO-K1 hM1, Fluo-8 calcium fluorescence, ACh EC20; 0% = ACh EC20, 100% = maximal ACh; activation, % at 3 µM; 0.088% of 360,000 active; AID 588819; in the data active = activation above about 19%, passing the limit was not always enough
CHO-K1 Ca PAM: counter-screen for M1 PAMs: effect in parental CHO-K1 cells | ATP EC20, Fluo-8 calcium fluorescence; 0% at ATP EC20, 100% at ATP max | activation, % at 3 µM | 0.02% of 360,000 active;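 active = activation above the run cutoff, the mean activation of all test compounds plus 3 SD, cut at about 40% in these data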;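 note: peak over basal fluorescence ratio in a 140 s read after ATP addition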
CHO-K1 Ca ag: counter-screen for M1 agonists: effect in parental CHO-K1 cells; Fluo-8 calcium fluorescence; scaled to maximal ATP response, vehicle zero; activation, % at 3 µM; 0.48% of 360,000 active; in the data active = activation above about 15%;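 note: untransfected CHO-K1 host cells lacking M1 receptor as counterscreen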
CHRM1 antagonist: antagonists of human M1 muscarinic receptor | AID 588852 | CHO-K1 hM1, Fluo-8 calcium fluorescence, ACh EC80 antagonist | P11229 | 1.3% of 360,000 active | inhibition, % at 3 µM;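 active = percent inhibition above its own plate's cutoff, namely the mean of that plate's compound wells plus 3 SD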;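 note: peak over basal fluorescence ratio during 140 s after agonist addition; 0% = ACh EC80 plus DMSO and 100% = DMSO alone without agonist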
CHO-K1 Ca antag: M1 antagonist counterscreen hit in parental CHO-K1 cells; 0.6% of 360,000 active; AID 602250; inhibition, % at 3 µM; ATP-induced calcium, Fluo-8 fluorescence;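 active = inhibition above a per-plate cutoff, the plate's mean sample inhibition plus 3 SD, cut at about 24% in these data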;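 note: 0% = DMSO plus EC80 ATP and 100% = DMSO alone without ATP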
* hit, by the source's call. Most compounds without a hit are left out; they make up all but 2.4% or so of the library.

SMILES | CHRM1 agonist | M1 PAM | CHO-K1 Ca PAM | CHO-K1 Ca ag | CHRM1 antagonist | CHO-K1 Ca antag
CC(=O)N1CCc2cc(Br)cc(S(=O)(=O)N3CCCCCC3)c21 | -1 | 0 | 6 | 1 | -11 | 5
CC(C)(C)C(=O)OC/C(N)=N/OC(=O)c1ccc(Cl)cc1 | -2 | 7 | 23 | 16* | -14 | -9
COc1ncnc2c1ncn2CCCN1CCN(Cc2cccc3ccccc23)CC1 | -5 | -7 | 25 | 2 | -2 | -11
COC(=O)/C=C1\N/C(=N\c2nc(C)cc(C)n2)N(c2ccc(Cl)cc2)C1=O | 0 | 3 | -19 | 1 | 4 | 5
COc1ccc(C2=NS(=O)(=O)N(C)C(C(=O)N3CCc4ccccc4C3)=C2)cc1OC | -1 | -19 | 14 | 8 | 25* | 11
CCN(CC)S(=O)(=O)c1ccc(C(=O)NCc2ccc3c(c2)cc(C)n3C)cc1 | -11 | -31 | 7 | 1 | 57* | -5
COc1ccc(NC(=O)NCC(C)CSc2ccc(C)cc2)c(OC)c1 (centres undefined) | -7 | -2 | 10 | -1 | -2 | -7
CCC1=Nc2cc(C(=O)O)ccc2Sc2ccc(Cl)cc21 | -3 | 1 | 9 | 0 | 12 | 5
COc1ccc(S(=O)(=O)Nc2ccccc2C(=O)NCc2ccco2)cc1 | -3 | 6 | 15 | 1 | -7 | -2
O=c1c2ccccc2ncn1-c1ccc([N+](=O)[O-])cc1[N+](=O)[O-] | 6 | -8 | -20 | 19* | 2 | 2
Cc1ccc(C(C)C)c(OCCN(C)C)c1 | -3 | -19 | 3 | 1 | 57* | -18
CC(CN1CCOCC1)OC(=O)c1ccccc1Cl (centres undefined) | -5 | 15 | 13 | 1 | -18 | -21
Cc1cccc(CS(=O)(=O)c2ncc(CO)n2C)c1 | -3 | -4 | -3 | 4 | 3 | -3
Cc1ccc(NC(=S)NCc2ccc(Cl)cc2)c(OC(F)F)c1 | -1 | -21 | -3 | 6 | 34* | 19
Cc1ccc(N2CCN(C(=S)Nc3ccccc3)CC2)cc1 | -6 | -3 | 3 | 22* | -1 | 4
Cc1cc(NC(=O)CCC(=O)N(CC(=O)NC2CCCC2)Cc2ccccc2Cl)no1 | -3 | 3 | -2 | -1 | -3 | 48*
N#Cc1ccc(C23CC4(C2)[C@H](CN(P(=O)(c2ccccc2)c2ccccc2)[C@@H]4c2ccccc2)C3c2ccc(Cl)nc2)cc1 (some centres undefined) | -4 | -8 | -6 | 0 | 15 | -10
Cc1ccccc1S(=O)(=O)N(C)C[C@@H]1OCc2cnnn2CCCC(=O)N([C@@H](C)CO)C[C@@H]1C | -10 | -7 | 17 | 0 | -2 | -8
CC(C)Cc1nc2oc3c(Cl)ncnc3c2c2c1CCCC2 | -4 | 3 | -3 | 0 | 1 | 2
Cc1ccc(N2CCN(CCc3nc4cc(NC(=O)c5ccco5)ccc4n3C)CC2)cc1 | -6 | -22 | -5 | 1 | 25* | 11
Cc1cc(/C=C2/SC(=S)N(c3cccc(Cl)c3)C2=O)c(C)n1-c1cccnc1 | 5 | -17 | 3 | 9 | 27* | 23
CC(OC(=O)/C(C#N)=C/c1ccc(N(C)C)cc1)C(=O)N(C)Cc1ccccc1 (centres undefined) | 15 | -17 | -5 | 14 | 30* | 8
O=S(=O)(c1c(F)cccc1F)N(CCc1ccc(F)cc1)C[C@@H](O)COCc1ccccc1 | 0 | 0 | 20 | 3 | 5 | -5
CCOC(=O)N1CCC(NCCNC(=O)c2ccco2)CC1 | -2 | -7 | -6 | 0 | 21 | -3
COc1cc(/C=C2\SC(=S)N(NC(=O)c3ccc(O)c(OC)c3)C2=O)ccc1O | 27* | -11 | 8 | 17* | 25 | 8
SMILES | CHRM1 agonist | M1 PAM | CHO-K1 Ca PAM | CHO-K1 Ca ag | CHRM1 antagonist | CHO-K1 Ca antag
COc1ccccc1/C=C/CN1CCCC(CO)(CCc2ccccc2)C1 (centres undefined) | -8 | -18 | 12 | 1 | 19 | 0
O=C(CSc1ccccc1[N+](=O)[O-])NC1CCS(=O)(=O)C1 (centres undefined) | 0 | 2 | -8 | 0 | 0 | 4
O=C(c1ccc2c3c(cccc13)CC2)C1CCCN(Cc2ccncc2)C1 (centres undefined) | -5 | -10 | -14 | 6 | 5 | 2
CCCN1C=CC(=CC=C(C#N)C#N)C=C1 | 10 | -1 | -22 | 15 | 11 | 24*
O=C(NCCN1CCOCC1)C1CCN(c2ncnc3c2sc2cccc(F)c23)CC1 | -4 | -3 | 7 | 1 | 0 | 14
O=C(OCCCN1CCCC1)C1(c2ccccc2)CCCC1 | -6 | -21 | 8 | 0 | 96* | 3
CN(C)CCNC(=O)C(c1ccccc1)c1ccccc1 | -7 | -15 | 10 | 0 | 17 | -1
Cc1ccc2oc(NC3=NC4(CCCC4)C4=C(CCCC4=O)N3)nc2c1 | -5 | 4 | 17 | 1 | -16 | -3
CCOC(=O)C1(CCc2ccccc2)CCN(Cc2ccc(C(=O)OC)cc2)CC1 | -4 | -4 | -10 | 0 | -2 | -8
O=C(COc1ccc2ccccc2c1)N1CCN(c2ccccc2O)CC1 | -1 | -6 | -6 | 1 | -9 | 24*
COc1ccc(OC)c(NC(=O)c2ccc(-c3cccs3)cc2)c1 | -9 | 1 | 5 | 0 | -11 | 0
O=C(CSc1nnc(-c2cccs2)n1-c1ccccc1)N1CCCC1 | -4 | 3 | 6 | 1 | -8 | -22
CC1CCCCC12NC(=O)N(CC(=O)OCC(=O)Nc1ccc(F)cc1[N+](=O)[O-])C2=O (centres undefined) | 3 | -17 | -2 | 5 | 29* | 6
O=C(NCc1cc(C(F)(F)F)ccc1Cl)c1cccc2c1C(=O)c1ccc(N3CCC(N4CCCCC4)CC3)cc1S2(=O)=O | -2 | -28 | 7 | 9 | 32* | 10
CCC(=O)N/N=C/c1ccc(-c2ccc([N+](=O)[O-])cc2)o1 | -3 | 6 | 16 | 2 | -8 | -3
COc1ccc(NC(=S)NC(NC(=O)c2cccc(Cl)c2)C(Cl)(Cl)Cl)c([N+](=O)[O-])c1 (centres undefined) | 8 | -14 | -8 | 15 | 26 | 15
COc1ccc(CC(=O)Nc2nc(C)cs2)cc1 | -4 | 4 | -6 | 16* | -1 | 7
NS(=O)(=O)c1cccc(NC(=O)Cn2nc(C(=O)O)c3ccccc3c2=O)c1 | -3 | 7 | 6 | 0 | -10 | -1
NC(=O)c1nsc(C(=O)N(c2cccc(F)c2)C(C(=O)NCC2CCCO2)c2cccs2)c1N (centres undefined) | -6 | -7 | 19 | 16* | 9 | 4
Nc1ncnc2c1ncn2[C@@H]1O[C@H](C(=O)NS(=O)(=O)c2cccs2)[C@@H](O)[C@H]1O | -2 | 6 | -9 | 0 | -34 | 6

Screening results as filed in PubChem BioAssay.
